# Where “and” joins values, the source holds several entries; their conditions need not be identical. Equal entries are not always repeated. Values without a mark were called inactive. Records with an inconclusive call do not appear. Calls of active or inactive are those of the source. Unless noted, the call rests on the fitted dose curve; in most records, active means well fitted curve in the direction sought with a large enough effect; inconclusive means small, poorly fitted or top-dose-only effect, or another doubt; inactive means no such curve, though single readings can be large; an effect the other way counts as inactive or inconclusive.
# Key:
# [1] = Cell Viability - BJ (AID 421; calls by dose curve;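 further: potency means the concentration at half of the fitted maximal effect; cells exposed to compound for 40 hours at 37 °C before readout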); settings: BJ fibroblast viability, qHTS
# In short: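 Luminescent ATP signal (CellTiter-Glo, 20 min at room temperature) served as the read-out of viable BJ cells after 40 hours of compound treatment. Responses were scaled between DMSO and 100 uM tamoxifen, and AC50 values were obtained by Hill modeling.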
# [2] = Cell Viability - Jurkat (AID 426;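 active means dose-dependent loss of cell ATP signal giving a full or clear fitted curve, ranked by lower potency value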; further: potency means the concentration at half of the fitted maximal effect); settings: qHTS
# In short: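 Seed 5000 Jurkat E6-1 cells/well; add compound; incubate 40 hr at 37 °C; add CellTiter-Glo; wait 20 min at room temperature; read luminescence. Fit concentration-response with Hill equation for AC50.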
# [3] = Cell Viability - Hek293 (AID 427;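 active means compounds whose dose-response curve shows a full or clear partial loss of cell viability, called from curve shape rather than a numeric limit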;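 further: potency means the concentration at half of the fitted maximal effect; cells exposed to compound for 40 hours at 37 °C before reading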); settings: qHTS
# In short: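 Luminescent ATP read-out (CellTiter-Glo, 20 min RT) after 40 hr compound exposure at 37 °C in complete medium. Signal normalized to DMSO (basal) and 100 uM tamoxifen (100% inhibition); concentration-response fitted with the standard Hill equation to give AC50.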
# [4] = Cell Viability - HepG2 (AID 433; calls by dose curve;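 further: potency means the concentration at half of the fitted maximal effect; potency for ATP loss meaning cytotoxicity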); settings: qHTS
# In short: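 In this qHTS format, a 40 h, 37 °C compound incubation of HepG2 cells in complete medium precedes a 20 min CellTiter-Glo step at room temperature. Tamoxifen and doxorubicin serve as positive controls; Hill-equation fits yield AC50.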
# [5] = Cell Viability - MRC5 (AID 434; calls by dose curve;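 further: potency means the concentration at half of the fitted maximal effect; potency reflects cytotoxicity seen as loss of intracellular ATP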); settings: MRC5 lung fibroblast viability, qHTS
# In short: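 MRC5 normal human lung fibroblasts, 1500 cells/well, exposed to compound for 40 hr at 37 C. Cellular ATP was read by CellTiter-Glo luminescence; data normalized to DMSO and 100 uM tamoxifen, with AC50 from Hill fits.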
# [6] = Cell Viability - SK-N-SH (AID 435; calls by dose curve;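 further: potency means the concentration at half of the fitted maximal effect; compound exposure lasted 40 h at 37 °C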); settings: SK-N-SH neuroblastoma cell viability qHTS
# In short: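 Human neuroblastoma line, 40 h exposure at 37 °C, ATP quantified via luciferase luminescence; DMSO and 100 uM tamoxifen define 0 and 100% inhibition for AC50 fitting.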
# [7] = Cell Viability - N2a (AID 540); settings: N2a mouse neuroblastoma cell viability; activity change, negative = cytotoxicity: at 92.2 µM (top of the series); further: nearly all actives have a fitted effect of over 45% in size; further: potency means the concentration at half of the fitted maximal effect;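 on activity change, negative = cytotoxicity: plate controls were DMSO alone for no effect and tamoxifen control for full effect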
# In short: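 First, 1500 N2a cells per well incubate 5 hr at 37 °C; next, compounds are added and incubated 40 hr at 37 °C; finally CellTiter-Glo is added and luminescence read after 20 min, with AC50 derived by Hill modeling.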
# [8] = Cell Viability - NIH 3T3 (AID 541); settings: NIH 3T3 cell viability, qHTS; activity change, negative = cytotoxicity: at 92.2 µM (top of the series);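 further: plate controls were DMSO alone for no effect and tamoxifen positive control for full effect; nearly all actives have a fitted effect of over 25% in size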
# In short: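 AC50 values reflect concentration-dependent loss of intracellular ATP in NIH 3T3 cells after 40 hr treatment in complete culture medium, quantified by luciferase-based luminescence.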
# [9] = Cell Viability - HUV-EC-C (AID 542); settings: HUV-EC-C endothelial cell viability, qHTS; series mostly up to 92.2 µM; further: nearly all actives have a fitted effect of over 35% in size; further: potency means the concentration at half of the fitted maximal effect
# In short: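 Decrease in cellular ATP, quantified by luciferase luminescence, reflects toxicity in normal human vascular endothelial HUV-EC-C cells given compound for 40 hr in complete culture medium. Values are AC50s from concentration-response curves.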
# [10] = Cell Viability - H-4-II-E (AID 543); settings: H-4-II-E rat hepatoma viability; series mostly up to 92.2 µM; further: nearly all actives have a fitted effect of over 35% in size; further: potency means the concentration at half of the fitted maximal effect
# In short: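 Here, cytotoxicity is measured in the rat hepatoma line H-4-II-E as loss of intracellular ATP after 40 hr compound treatment, detected by luciferase luminescence.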
# [11] = Cell Viability - SH-SY5Y (AID 544); settings: SH-SY5Y neuroblastoma cell viability; series mostly up to 92.2 µM; further: nearly all actives have a fitted effect of over 55% in size; further: potency means the concentration at half of the fitted maximal effect
# In short: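 Cytotoxicity is scored as a concentration-dependent fall in intracellular ATP in human SH-SY5Y cells treated 40 hr in complete culture medium. Potency is expressed as AC50 from a Hill equation fit.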
# [12] = Cell Viability - Renal Proximal Tubule (AID 545); settings: renal proximal tubule cells viability, primary cells of rat origin; series mostly up to 91.7 µM; further: nearly all actives have a fitted effect of over 40% in size; further: potency means the concentration at half of the fitted maximal effect;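 on activity change, negative = cytotoxicity: 0% = DMSO only and -100% = 100 µM tamoxifen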
# In short: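 In this qHTS format, normal rat kidney-derived proximal tubule cells in complete culture medium receive compound titrations, then sit 40 hours at 37 °C before luciferase-based ATP quantitation; potency is reported as AC50 from concentration-response curves.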
# [13] = AP1 Signaling Pathway (AID 357; active means well fitted curve in either direction with a large enough effect, not every such curve was filed as active; further: on the % scale 0 is the no-effect control and ±100 the full control effect); settings: ME-180 AP-1-bla reporter, EGF-induced, beta-lactamase ratio, 5 h; at 17.2 µM (top of the series)
# In short: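 ME-180 cells with beta-lactamase reporter under AP-1 response element, stimulated with EC50 EGF; compounds tested in titration series, 5 h at 37 °C. CCF4 substrate added 2.5 h at room temperature; 460/530 nm emission ratio gave %activity and AC50.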
# [14] = NFAT Signaling Pathway (AID 444; active means well fitted curve in either direction with a large enough effect, not every such curve was filed as active;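 further: carbachol stimulus at about its EC50 of 1 µM final; on the % scale 0 is the no-effect control and ±100 the full control effect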); settings: Jurkat NFAT-bla M1, carbachol, beta-lactamase ratio, 5 h; at 17.2 µM (top of the series)
# In short: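 Jurkat cells with NFAT-driven β-lactamase reporter and co-expressed M1 receptor, stimulated with carbachol (final 1 uM, ~EC50), compound titration, 5 h at 37 °C. CCF4 loaded 1 h at RT; 460/530 nm ratio gave %activity and AC50.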
# [15] = Stat Signaling Pathway (AID 446; active means well fitted curve in either direction with a large enough effect, not every such curve was filed as active;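 further: ME-180 cervical cancer cells given 40 pM IL-6 alongside compound; SIE-controlled beta-lactamase reporter measured as 460/530 nm FRET emission ratio; on the % scale 0 is the no-effect control and ±100 the full control effect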); settings: ME-180 SIE beta-lactamase reporter, IL-6 stimulated, 5 h
# In short: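 ME-180 SIE-bla cells; overnight plating; cpd + IL-6 40 pM, 5 h, 37 C; LiveBLAzer 2.5 h RT; 460/530 nm emission ratio. Normalized to 300 pM IL-6 and 125 nM JAK inhibitor controls.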
# [16] = molecular target: Glucocorticoid receptor (Homo sapiens) (UniProt P04150); test: GR-GFP Redistribution (AID 450;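 active means compounds whose dose series gives a full or clear partial fitted curve of increased nuclear translocation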; further: potency means the concentration at half of the fitted maximal effect); settings: U2OS GR-GFP nuclear translocation, laser cytometry, 2 h
# Sequence of Glucocorticoid receptor (Homo sapiens) (P04150 whole entry, looked up, the tested form may be a part): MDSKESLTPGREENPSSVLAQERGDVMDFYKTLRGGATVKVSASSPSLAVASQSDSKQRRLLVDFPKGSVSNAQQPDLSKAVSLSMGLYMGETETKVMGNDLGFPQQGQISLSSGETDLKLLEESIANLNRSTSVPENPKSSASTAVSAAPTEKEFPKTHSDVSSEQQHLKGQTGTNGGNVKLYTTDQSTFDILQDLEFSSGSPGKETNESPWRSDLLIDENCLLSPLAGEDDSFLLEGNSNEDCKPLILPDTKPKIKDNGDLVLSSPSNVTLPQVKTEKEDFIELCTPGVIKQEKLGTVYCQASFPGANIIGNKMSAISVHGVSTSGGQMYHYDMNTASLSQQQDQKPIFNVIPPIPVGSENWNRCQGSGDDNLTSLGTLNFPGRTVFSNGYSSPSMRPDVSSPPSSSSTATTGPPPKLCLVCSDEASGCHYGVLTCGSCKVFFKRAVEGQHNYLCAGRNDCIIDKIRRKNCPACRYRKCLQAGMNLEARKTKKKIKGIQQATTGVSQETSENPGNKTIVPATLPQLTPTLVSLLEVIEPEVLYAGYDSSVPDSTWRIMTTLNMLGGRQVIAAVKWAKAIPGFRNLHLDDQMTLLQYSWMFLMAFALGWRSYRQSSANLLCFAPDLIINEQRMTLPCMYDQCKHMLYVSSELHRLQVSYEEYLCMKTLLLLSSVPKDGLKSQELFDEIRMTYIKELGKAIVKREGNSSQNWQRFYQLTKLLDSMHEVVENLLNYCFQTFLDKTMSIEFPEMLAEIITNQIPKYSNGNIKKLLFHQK
# [17] = molecular target: Mitogen-activated protein kinase 10 (Mus musculus) (UniProt Q61831); test: JNK3 AlphaScreen Assay (AID 530; active means well fitted curve in either direction with a large enough effect, not every such curve was filed as active;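 further: kinase came from lysate of stimulated human HepG2 cells; signal reports phosphorylation of biotinylated GST-cJun 1-79 at Ser73 with 10 µM ATP; on the % scale 0 is the no-effect control and ±100 the full control effect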); settings: JNK3 lysate, c-Jun phosphorylation; series mostly up to 57.1 µM
# In short: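 qHTS format: compounds tested as titrations against IL-1beta/TNF-alpha-activated HepG2 lysate JNK3 with biotin-GST-cJun substrate and 10 uM ATP at room temperature. Loss of anti-phospho-cJun AlphaScreen signal indicates inhibition.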
# [18] = molecular target: Glucocorticoid receptor (Homo sapiens) (UniProt P04150); test: GR-EFC Redistribution (AID 451; calls by dose curve; further: potency means the concentration at half of the fitted maximal effect); settings: CHO-K1 GR-EFC translocation, beta-gal luminescence, 2 h
# In short: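 CHO-K1 cells expressing nuclear EA and GR-ED fragments of b-gal; compounds titrated up to 46 uM final, 2 h at 37 C. GR nuclear translocation read as complemented b-gal luminescence after 1 h RT detection.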
structure (smiles),measurement,setting,value
Cc1cc2nc3c(=O)[nH]c(=O)nc-3n(C[C@H](O)[C@H](O)[C@H](O)CO)c2cc1C,Potency,[1],> 92 µM
same,Potency,[2],> 92 µM
same,Potency,[3],> 92 µM
same,Potency,[4],> 92 µM
same,Potency,[5],> 92 µM
same,Potency,[6],> 92 µM
same,"activity change, negative = cytotoxicity",[7],0.316%
same,Potency,[8],inactive
same,Potency,[9],inactive
same,Potency,[10],inactive
same,Potency,[11],inactive
same,Potency,[12],inactive
O=C1O[C@H]([C@@H](O)CO)C(O)=C1O,Potency,[1],> 92 µM
same,Potency,[2],> 92 µM
same,Potency,[3],> 92 µM
same,Potency,[4],> 92 µM
same,Potency,[5],> 92 µM
same,Potency,[6],> 92 µM
same,"activity change, negative = cytotoxicity",[7],3.88%
same,Potency,[8],inactive
same,Potency,[9],inactive
same,Potency,[10],inactive
same,Potency,[11],inactive
same,Potency,[12],inactive
OCC(O)CN1CCN(c2ccccc2)CC1 (stereo not drawn),"activity change, negative = inhibition",[13],-1.76%
same,"activity change, negative = inhibition",[14],8.65%
same,"activity, negative = inhibition",[15]; at 17.2 µM (top of the series),10.1%
same,Potency,[16],> 20.6 µM
CC1(C)[C@@H]2CC[C@@]1(C)C(=O)C2,Potency,[1],> 92 µM
same,Potency,[2],> 92 µM
same,Potency,[3],> 92 µM
same,Potency,[4],> 92 µM
same,Potency,[5],> 92 µM
same,Potency,[6],> 92 µM
same,Potency,[17],inactive
same,"activity change, negative = cytotoxicity",[7],2.78%
same,Potency,[8],inactive
same,Potency,[9],inactive
same,Potency,[10],inactive
same,Potency,[11],inactive
same,Potency,[12],inactive
Oc1cccc(O)c1,Potency,[1],> 92 µM
same,Potency,[3],> 92 µM
same,Potency,[4],> 92 µM
same,Potency,[5],> 92 µM
same,"activity change, negative = cytotoxicity",[7],-7.46%
same,Potency,[8],inactive
same,Potency,[9],inactive
same,Potency,[10],inactive
same,Potency,[12],inactive
C[C@H](N)[C@H](O)c1cccc(O)c1,"activity change, negative = inhibition",[13],2.95%
same,"activity change, negative = inhibition",[14],-4.86%
same,"activity, negative = inhibition",[15]; at 17.2 µM (top of the series),4.65%
same,Potency,[16],> 20.6 µM
same,Potency,[18],> 20.6 µM
CNC(=O)Oc1ccc2c(c1)[C@]1(C)CCN(C)[C@@H]1N2C,"activity change, negative = inhibition",[13],8.81%
same,"activity change, negative = inhibition",[14],5.79%
same,"activity, negative = inhibition",[15]; at 17.2 µM (top of the series),4.34%
O=C(CCCN1CCN(c2ccccn2)CC1)c1ccc(F)cc1,"activity change, negative = inhibition",[13],7.66%
same,"activity, negative = inhibition",[15]; at 17.2 µM (top of the series),-8.71%
Cc1c(O)cccc1C(=O)N[C@@H](CSc1ccccc1)[C@H](O)CN1C[C@H]2CCCC[C@H]2C[C@H]1C(=O)NC(C)(C)C,Potency,[1],25.2 µM (active)
same,Potency,[2],31.8 µM (active)
same,Potency,[3],24.4 µM (active)
same,Potency,[4],24.6 µM (active)
same,Potency,[5],31.7 µM (active)
same,Potency,[6],24.5 µM (active)
same,"activity change, negative = cytotoxicity",[7],-108% (active)
same,Potency,[9],31.6 µM (active)
same,Potency,[10],31.6 µM (active)
same,Potency,[11],1.26 µM (active)
same,Potency,[12],31.6 µM (active)
NC(=O)N/N=C/c1ccc([N+](=O)[O-])o1,Potency,[1],> 92 µM
same,Potency,[5],> 92 µM
same,Potency,[6],> 92 µM
same,Potency,[7],31.6 µM (active)
same,"activity change, negative = cytotoxicity",[8],-81.4% (active)
same,Potency,[9],inactive
same,Potency,[10],31.6 µM (active)
same,Potency,[11],inactive
same,Potency,[12],inactive
CCCCOc1cc(C(=O)OCCN(CC)CC)ccc1N,"activity change, negative = inhibition",[13],-0.742%
same,"activity, negative = inhibition",[15]; at 17.2 µM (top of the series),-0.0669%
same,Potency,[16],> 20.6 µM
same,Potency,[18],> 20.6 µM
CC(CN1c2ccccc2Sc2ccccc21)N(C)C (stereo not drawn),"activity change, negative = inhibition",[14],-73.5% (active)
same,"activity, negative = inhibition",[15]; at 17.2 µM (top of the series),-1.09%
NCCNCCNCCNCCN,Potency,[1],> 92 µM
same,Potency,[2],> 92 µM
same,Potency,[3],> 92 µM
same,Potency,[4],> 92 µM
same,Potency,[5],> 92 µM
same,Potency,[6],> 92 µM
same,"activity change, negative = cytotoxicity",[7],-2.82%
same,Potency,[8],inactive
same,Potency,[9],inactive
same,Potency,[10],inactive
same,Potency,[11],inactive
same,Potency,[12],inactive
CC(COc1ccccc1)NC(C)C(O)c1ccc(O)cc1 (stereo not drawn),"activity change, negative = inhibition",[13],9.92%
same,"activity, negative = inhibition",[15]; at 17.2 µM (top of the series),20.7%
same,Potency,[16],> 20.6 µM
CN(C)CCCN1c2ccccc2Sc2ccc(Cl)cc21,"activity change, negative = inhibition",[14],-73.6% (active)
same,"activity, negative = inhibition",[15]; at 17.2 µM (top of the series),-1.56% and 4.13%
same,"activity, negative = inhibition",[15]; at 38 µM (top of the series),-20.2%
same,Potency,[16],> 20.6 µM
same,Potency,[18],> 46 µM and > 20.6 µM
COc1ccccc1O,Potency,[1],> 92 µM
same,Potency,[2],> 92 µM
same,Potency,[3],> 92 µM
same,Potency,[4],> 92 µM
same,Potency,[5],> 92 µM
same,Potency,[6],> 92 µM
same,"activity change, negative = cytotoxicity",[7],1.24% and 7.3% and 7.13%
same,Potency,[8],inactive
same,Potency,[9],inactive
same,Potency,[10],inactive
same,Potency,[11],inactive
same,Potency,[12],inactive
